Assay results taken from PubChem BioAssay.
Active and inactive are the calls of the source. Unless noted, no rule for the calls is given here.

What was measured:
[1] = anti-His antibody binders, primary screen, artefact control for SMM control protein annotation, biochemical, small-molecule microarray, 635 nm fluorescence (AID 1128); conditions: anti-His Alexa647 antibody binding, higher = more signal;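 also: score merges feature fluorescence with signal-to-noise for each printed compound spot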
[2] = system: Human papillomavirus type 1a E7 protein (residues 1-88); test: HPV1a E7 small-molecule binders, primary screen, biochemical, small-molecule microarray, residues 1-88, 635 nm (AID 1129); conditions: small-molecule microarray binding, fluorescence 635 nm; higher = more signal
[3] = target: Focal adhesion kinase 1 (Homo sapiens) (UniProt Q05397); test: small-molecule microarray binders of FAK, primary screen, biochemical, 635/667 nm fluorescence, BSA, DTT (AID 1130); conditions: PTK2 binding, 635 nm fluorescence, higher = more signal;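 also: composite of spot emission at 667 nm and signal to noise over triplicate slides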
[4] = system: Fibrinogen (Alexa647-labelled); test: fibrinogen binders on compound microarrays, profiling panel, artefact control for SMM control-protein annotation, biochemical, small-molecule microarray, 635/667 nm fluorescence (AID 1131); conditions: fibrinogen-A647 binding fluorescence, higher = more signal;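 also: z-score merges 667 nm fluorescence with per-spot signal-to-noise over triplicate slides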
[5] = target: Follistatin (Homo sapiens) (UniProt P19883); test: follistatin binders on small-molecule microarrays, primary screen, biochemical, small-molecule microarray, 635/667 nm fluorescence (AID 1132); conditions: FST binding, 635 nm fluorescence, higher = more signal
[6] = target: Fibroblast growth factor 2 (Homo sapiens) (UniProt P09038); test: FGF2 binders on small-molecule microarrays, primary screen, biochemical, small-molecule microarray, 635/667 nm fluorescence (AID 1133); conditions: small-molecule microarray binding, FGF2, fluorescence 635/667; higher = more signal
[7] = mitochondrial membrane potential change in A549 cells, profiling panel, cell-based, JC-1 fluorescence, basal, 24 h, 100 nL (AID 1138); conditions: higher = more signal;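 also: A549 lung adenocarcinoma cells under basal conditions with no added stimulus; test concentration not given here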
Lefty1 = Lefty1 binders on small-molecule microarrays, primary screen, biochemical, small-molecule microarray, 635/667 nm fluorescence (AID 1139); conditions: small-molecule microarray binding, fluorescence 635/667; higher = more signal
[8] = system: wheat germ agglutinin (Triticum aestivum), Alexa647-labelled; test: wheat germ agglutinin binders on compound microarrays, profiling panel, artefact control for SMM control-protein annotation, biochemical, small-molecule microarray, 635/667 nm fluorescence (AID 1140); conditions: WGA-A647 binding, 635 nm fluorescence, higher = more signal;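 also: score merges 667 nm feature emission with signal to noise over triplicate slides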
[9] = target: Luciferin 4-monooxygenase (Photinus pyralis) (UniProt P08659); test: firefly luciferase enzyme inhibitors, primary screen, biochemical, luminescence, purified enzyme, 2006 set (AID 1141); conditions: SteadyGlo luminescence, 30 min, higher = more signal, called active from +8 up or from −8 down;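 also: cell-free assay with purified firefly luciferase at 100 ng per well in PBS; test concentration not given here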
[10] = system: Wnt5a (protein binding on small-molecule microarray); test: Wnt5a binders on small-molecule microarray, primary screen, biophysical, 635/667 nm fluorescence (AID 1142); conditions: 635 nm fluorescence, higher = more signal;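 also: fluorescence read at 667 nm with signal to noise per printed feature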
[11] = cell viability in Huh7 cells, primary screen, cytotoxicity control for HCV replication inhibitor project, CellTiter-Glo luminescence, basal, 48 h (AID 1143); conditions: Huh7 HCV replicon, higher = more signal, called active from +8 up or from −8 down;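 also: Huh7 hepatoma cells carrying a hepatitis C replication reporter with no stimulus; test concentration not given here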
[12] = P. aeruginosa biofilm formation inhibitors, primary screen, PAO1 strain, BacTiter-Glo luminescence, LB-PBS (AID 1144); conditions: 12 h, higher = more signal
[13] = CREB reporter modulators without forskolin, primary screen, cell-based, PC12, CRE-LacZ reporter, unstimulated (AID 1145); conditions: no forskolin, luminescence, 4.5 h, higher = more signal, called active from +8 up or from −8 down
[14] = CREB reporter modulators under forskolin, primary screen, cell-based, PC12, CRE-LacZ reporter, forskolin-stimulated (AID 1146); conditions: luminescence, 4.5 h, higher = more signal, called active from +8 up or from −8 down;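 also: PC12 cells with 6xCRE LacZ reporter stimulated by forskolin 10 µM; beta-galactosidase reporter signal reflecting CREB driven transcription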
[15] = target: Streptavidin (Streptomyces avidinii) (UniProt P22629); test: streptavidin binders on small-molecule microarray, primary screen, artefact control for SMM compound annotation, biophysical, 635/667 nm fluorescence (AID 1147); conditions: streptavidin binding, higher = more signal;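 also: signal reflects streptavidin binding to arrayed compounds as a control protein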
[16] = small-molecule binders of probe aInhba, primary screen, biochemical, small-molecule microarray, 635/667 nm fluorescence (AID 1148); conditions: higher = more signal;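 also: score merges 667nm spot fluorescence with signal-to-noise for antibody binding to printed compounds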
Torsin-1A (Homo sapiens) [17] = target: Torsin-1A (Homo sapiens) (UniProt O14656); test: torsin A binders from cell lysate, primary screen, small-molecule microarray, wild-type, 635/667 nm (AID 1149); conditions: COS7 hTOR1A-WT lysate, 635 nm fluorescence, higher = more signal
Torsin-1A (Homo sapiens) [18] = target: Torsin-1A (Homo sapiens) (UniProt O14656); test: small-molecule binders of mutant TOR1A in lysate, primary screen, cell lysate, small-molecule microarray, COS7 lysate, 635/667 nm fluorescence (AID 1150); conditions: COS7 hTOR1A mutant lysate, 635 nm fluorescence, higher = more signal;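 also: score pools 667 nm emission and signal to noise measuring lysate protein binding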
[19] = system: Sonic hedgehog protein (Shh); test: small-molecule binders of Shh protein, primary screen, biochemical, small-molecule microarray, 635/667 nm fluorescence (AID 1151); conditions: small-molecule microarray binding, 635 nm fluorescence; higher = more signal;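 also: Shh protein binding to compounds spotted on small-molecule microarray slides; score combines spot fluorescence intensity with signal-to-noise across triplicate slides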

Chain of Fibroblast growth factor 2 (Homo sapiens) (P09038 whole entry, looked up): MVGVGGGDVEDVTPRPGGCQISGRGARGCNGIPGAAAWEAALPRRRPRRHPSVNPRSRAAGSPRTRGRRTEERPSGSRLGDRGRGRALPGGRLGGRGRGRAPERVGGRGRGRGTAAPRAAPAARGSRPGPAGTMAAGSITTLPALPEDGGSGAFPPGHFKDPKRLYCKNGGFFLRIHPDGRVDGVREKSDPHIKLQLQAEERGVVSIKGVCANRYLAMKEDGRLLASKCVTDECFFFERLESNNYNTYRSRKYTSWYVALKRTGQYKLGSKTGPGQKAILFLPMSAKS
Chain of Torsin-1A (Homo sapiens) (O14656 whole entry, looked up): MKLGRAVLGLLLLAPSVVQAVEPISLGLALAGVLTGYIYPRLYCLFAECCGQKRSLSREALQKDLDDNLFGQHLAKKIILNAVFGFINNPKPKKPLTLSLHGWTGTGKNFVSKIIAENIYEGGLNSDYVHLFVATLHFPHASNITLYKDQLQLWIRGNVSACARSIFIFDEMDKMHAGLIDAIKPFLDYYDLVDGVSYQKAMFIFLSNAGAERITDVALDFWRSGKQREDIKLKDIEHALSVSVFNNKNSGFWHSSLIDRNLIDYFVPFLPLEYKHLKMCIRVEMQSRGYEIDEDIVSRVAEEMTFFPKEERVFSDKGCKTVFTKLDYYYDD
Chain of Focal adhesion kinase 1 (Homo sapiens) (Q05397 whole entry, looked up): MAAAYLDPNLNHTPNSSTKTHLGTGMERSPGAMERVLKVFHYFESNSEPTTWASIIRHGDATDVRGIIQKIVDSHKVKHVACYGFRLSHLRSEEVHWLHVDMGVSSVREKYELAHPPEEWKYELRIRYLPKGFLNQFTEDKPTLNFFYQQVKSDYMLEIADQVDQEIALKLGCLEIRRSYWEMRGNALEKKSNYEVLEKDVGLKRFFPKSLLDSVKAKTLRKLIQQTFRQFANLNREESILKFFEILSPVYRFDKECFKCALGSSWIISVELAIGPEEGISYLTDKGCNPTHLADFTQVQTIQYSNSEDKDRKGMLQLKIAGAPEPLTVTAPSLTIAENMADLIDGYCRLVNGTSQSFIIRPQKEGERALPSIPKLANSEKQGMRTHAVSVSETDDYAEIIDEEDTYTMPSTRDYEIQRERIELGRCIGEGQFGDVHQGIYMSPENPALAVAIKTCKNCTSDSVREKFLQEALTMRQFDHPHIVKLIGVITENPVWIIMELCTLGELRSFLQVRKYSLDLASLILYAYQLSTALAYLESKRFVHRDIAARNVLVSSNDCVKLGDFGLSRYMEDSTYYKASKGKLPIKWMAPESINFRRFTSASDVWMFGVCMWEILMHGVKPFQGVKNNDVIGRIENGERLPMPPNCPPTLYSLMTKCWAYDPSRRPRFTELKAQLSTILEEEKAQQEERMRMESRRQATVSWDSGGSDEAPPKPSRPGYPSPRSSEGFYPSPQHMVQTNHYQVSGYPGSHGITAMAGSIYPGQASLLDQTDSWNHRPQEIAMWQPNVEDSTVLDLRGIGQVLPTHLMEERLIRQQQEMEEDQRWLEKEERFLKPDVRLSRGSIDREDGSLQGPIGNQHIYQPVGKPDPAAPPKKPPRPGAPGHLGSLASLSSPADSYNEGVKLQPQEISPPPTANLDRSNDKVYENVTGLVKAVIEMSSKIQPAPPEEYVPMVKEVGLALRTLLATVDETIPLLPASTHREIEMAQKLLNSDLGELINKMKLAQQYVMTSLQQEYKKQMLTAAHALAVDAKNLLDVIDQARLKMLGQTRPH
Chain of Luciferin 4-monooxygenase (Photinus pyralis) (P08659 whole entry, looked up): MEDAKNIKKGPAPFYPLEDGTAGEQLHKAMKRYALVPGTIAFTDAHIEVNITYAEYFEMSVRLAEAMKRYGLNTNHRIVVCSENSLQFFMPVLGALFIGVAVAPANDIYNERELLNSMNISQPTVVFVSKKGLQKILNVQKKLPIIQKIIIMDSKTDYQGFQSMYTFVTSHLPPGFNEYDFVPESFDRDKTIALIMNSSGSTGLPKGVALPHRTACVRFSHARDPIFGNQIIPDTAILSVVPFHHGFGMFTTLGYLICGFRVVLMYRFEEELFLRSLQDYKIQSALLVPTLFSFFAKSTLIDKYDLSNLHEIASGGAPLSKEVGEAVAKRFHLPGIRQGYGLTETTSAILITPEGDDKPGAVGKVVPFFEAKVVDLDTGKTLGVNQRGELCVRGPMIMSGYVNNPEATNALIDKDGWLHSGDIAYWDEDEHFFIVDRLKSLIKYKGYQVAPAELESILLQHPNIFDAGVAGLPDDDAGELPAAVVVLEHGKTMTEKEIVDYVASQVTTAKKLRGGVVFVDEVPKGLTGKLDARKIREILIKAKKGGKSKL
Chain of Follistatin (Homo sapiens) (P19883 whole entry, looked up): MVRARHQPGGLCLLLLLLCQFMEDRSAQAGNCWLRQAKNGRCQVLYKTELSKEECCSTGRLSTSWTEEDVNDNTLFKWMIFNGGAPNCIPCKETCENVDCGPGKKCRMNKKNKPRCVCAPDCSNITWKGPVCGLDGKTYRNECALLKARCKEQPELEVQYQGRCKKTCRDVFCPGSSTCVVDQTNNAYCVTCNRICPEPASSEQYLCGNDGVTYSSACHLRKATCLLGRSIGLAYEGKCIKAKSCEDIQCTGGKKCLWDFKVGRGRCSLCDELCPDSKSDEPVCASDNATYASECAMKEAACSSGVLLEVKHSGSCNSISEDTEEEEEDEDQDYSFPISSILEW
Chain of Streptavidin (Streptomyces avidinii) (P22629 whole entry, looked up): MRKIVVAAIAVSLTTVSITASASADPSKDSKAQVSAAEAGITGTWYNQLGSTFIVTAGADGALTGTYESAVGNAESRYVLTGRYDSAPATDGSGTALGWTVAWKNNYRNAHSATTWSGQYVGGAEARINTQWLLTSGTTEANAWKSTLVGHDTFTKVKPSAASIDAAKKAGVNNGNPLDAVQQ

Compound | composite z-score [1] | composite z-score [2] | composite z-score [3] | composite z-score [4] | composite z-score [5] | composite z-score [6] | z-score [7] | composite z-score (Lefty1) | composite z-score [8] | z-score [9] | composite z-score [10] | z-score [11] | z-score [12] | z-score [13] | z-score [14] | composite z-score [15] | composite z-score [16] | composite z-score (Torsin-1A (Homo sapiens) [17]) | composite z-score (Torsin-1A (Homo sapiens) [18]) | composite z-score [19]
CCOC(=O)C[C@H]1[C@H](OC(=O)c2cc3ccccc3oc2=O)[C@@H](NC(=O)c2ccc3ccccc3c2)c2cc(OCCCO)ccc2N1C(=O)Cc1ccc(OC)cc1 | -0.017 | 0.743 | 0.307 | 0.932 | 0.911 | 0.518 | -0.167 | 0.631 | 0.664 | 0.842 (inactive) | 0.174 | -0.361 (inactive) | -0.784 (inactive) | 0.402 (inactive) | -0.931 (inactive) | 1 | -0.231 | 0.462 | 0.746 | 0.47
COCCCNC(=O)[C@@]1(Sc2ccc(C)cc2)CC(=O)N(C(C)C)[C@@H]1c1ccc(CO)cc1I | -0.578 | 0.569 | -0.0285 | -0.491 | -0.035 | -0.335 | -0.0858 | -0.21 | 0.271 | 0.805 (inactive) | -0.0469 | -4.86 (inactive) | -0.96 (inactive) | 0.0655 (inactive) | 1.35 (inactive) | -0.671 | -0.0762 | 0.154 | 1.18 | -0.005
CN1C(=O)[C@@]2(Cc3ccccc3)N=C(c3ccc(OCCCO)cc3)O[C@H]2c2ccccc21 | 1.32 | 1.22 | 0.241 | 0.619 | 1.48 | 1.25 | 0.558 | 0.941 | 0.3 | -6.41 (inactive) | 0.634 | -4.44 (inactive) | -0.458 (inactive) | 1.04 (inactive) | -1.67 (inactive) | 0.0831 | 0.382 | 0.266 | -0.0779 | 1.45
O=C(CS)NCCCCCCNC(=O)[C@@H]1C[C@@H]2C(=O)NCC(=O)N2[C@@H]1c1ccc(O)cc1 | 2.52 | -0.41 | 0.0509 | -0.975 | 0.526 | 1.18 | 0.601 | -0.628 | -0.498 | -1.38 (inactive) | -0.101 | -0.534 (inactive) | -1.26 (inactive) | -0.537 (inactive) | -1.57 (inactive) | -0.635 | -0.293 | 0.397 | -0.814 | 0.236
C=CCNC(=O)[C@@H]1[C@H]2C(=O)O[C@H](c3ccccc3)[C@H](c3ccccc3)N2[C@H](c2ccc(O)cc2)[C@@]12C(=O)N(C(=O)OCCOC)c1ccc(C#CCCO)cc12 | 1.45 | 0.779 | 0.863 | 0.389 | 1.19 | 1.25 | 0.703 | 0.531 | 0.862 | -0.52 (inactive) | 0.905 | -0.2 (inactive) | 0.171 (inactive) | -0.337 (inactive) | 0.243 (inactive) | 0.945 | 0.198 | 0.463 | 0.235 | 2.07
CCOC(=O)C[C@H]1[C@H](OC(=O)c2ccc(C(=O)c3ccccc3)cc2)[C@@H](NC(=O)CC(C)C)c2cc(OCCCO)ccc2N1C(=O)Cc1ccc(OC)cc1 | 0.201 | 0.766 | 0.721 | 0.286 | 0.264 | 0.194 | 0.911 | -0.215 | 0.675 | -0.563 (inactive) | 0.11 | -0.349 (inactive) | -0.356 (inactive) | 0.731 (inactive) | -0.117 (inactive) | -0.0635 | 0.128 | 0.311 | 0.498 | -0.0145
O=C1N[C@@H](Cc2ccccc2)C(=O)N2[C@@H]1C[C@@H](C(=O)O)[C@H]2c1ccc(O)cc1 | 2.01 | -0.219 | -0.11 | 0.68 | 1.35 | 1.26 | 0.0945 | 1.58 | 0.828 | -1.43 (inactive) | 0.391 | -0.477 (inactive) | 0.106 (inactive) | 0.692 (inactive) | -0.789 (inactive) | 0.0885 | 0.25 | 0.574 | 0.533 | 2.02
C#C[C@@H](CC)O[Si](C#CCCCC#N)(C(C)C)C(C)C | 2.55 | 0.0253 | 0.278 | -0.014 | -0.295 | 0.895 | 0.168 | 0.232 | -0.0711 | -0.732 (inactive) | 0.162 | -0.667 (inactive) | 0.132 (inactive) | -0.868 (inactive) | 4.95 (inactive) | -0.0686 | -0.0762 | 0.491 | 1.69 | 0.473
CC(C)C(=C=CC[C@@H](O)c1cccc(OCCO)c1)C[C@@H](O)COCc1ccccc1 | 0.292 | 0.158 | -0.276 | 0.0013 | 0.844 | 0.34 | 1.6 | 0.318 | 0.866 | -2.11 (inactive) | 0.139 | -2.36 (inactive) | 0.232 (inactive) | 7.66 (inactive) | -1 (inactive) | -0.506 | -0.165 | -0.134 | -0.377 | 1.06
C=C(COC)/C(=C/C[C@H](OC(C)=O)c1cccc(OCCO)c1)c1cnc2ccccc2c1 | 0.18 | 1.02 | -0.105 | 0.246 | 1.46 | 1.57 | 1.05 | 1.53 | 1.14 | -1.06 (inactive) | 0.484 | -0.184 (inactive) | 0.167 (inactive) | 3.72 (inactive) | 0.298 (inactive) | 1.46 | 0.109 | 1.24 | 0.583 | 2.11
